This passage reports growth results from PubChem BioAssay (NCI).

The panel holds about 83,000 compounds, 20% with a hit somewhere; the sample as a whole holds those more often.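 Testing used 96-well plates and a 48-hour single-concentration exposure. Example: -40 means 40% of the starting cells died.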 Unmarked numbers belong to inactive results. Active and inactive are the calls of the source. Rule for the calls: active = growth percent below 10; inactive = the rest.

Holding throughout (test): NCI-60 one-dose screen, 48 h (100 = growth as untreated, 0 = no growth, -100 = all killed)
One test relates to SR leukemia. Particulars: 10 µM unless noted.
A further test concerns RPMI-8226 leukemia. Particulars: 10 µM unless noted.
The test system of a further test is OVCAR-8 ovarian. Particulars: 10 µM unless noted.
The subject of the next test is OVCAR-5 ovarian. Particulars: 10 µM unless noted.
The test system of a further test is OVCAR-4 ovarian. Particulars: 10 µM unless noted.
In the next test the test system is SK-OV-3 ovarian. Particulars: 10 µM unless noted.
The next test relates to IGROV1 ovarian. Particulars: 10 µM unless noted.
The test system of the next test is OVCAR-3 ovarian. Particulars: 10 µM unless noted.
A further test relates to HS 578T breast. Particulars: 10 µM.
Another test concerns T-47D breast. Particulars: 10 µM unless noted.
The subject of another test is BT-549 breast. Particulars: 10 µM unless noted.
The test system of a further test is MDA-MB-435 melanoma. Particulars: 10 µM unless noted.
The subject of another test is SW-620 colon. Particulars: 10 µM unless noted.
For another test, the system named is MCF7 breast. Particulars: 10 µM unless noted.
In the next test the test system is HCT-116 colon. Particulars: 10 µM unless noted.
For the next test, the system named is HCC-2998 colon. Particulars: 10 µM unless noted.
Another test concerns KM12 colon. Particulars: 10 µM unless noted.
A further test concerns NCI/ADR-RES ovarian. Particulars: 10 µM unless noted.

Regarding `CC(=O)c1c(O)c(C)c(O)c2c1OC1=CC(=O)/C(=C(/C)N)C(=O)C12C` (configuration not stated), the growth in the test on SR leukemia is 69%; in the test with RPMI-8226 leukemia, 68.6%; in the test with OVCAR-8 ovarian, 81.8%; in the test with OVCAR-5 ovarian, 98.5%; with OVCAR-4 ovarian, 88.1%; in the test on SK-OV-3 ovarian, 101%. Further, the growth in the test on IGROV1 ovarian is 89.1%; in the test with OVCAR-3 ovarian, 103%; with HS 578T breast it was 91.5%; in the test with T-47D breast, 74.9%; with BT-549 breast, 89.3%; in the test with MDA-MB-435 melanoma, 103%. Besides, the growth with SW-620 colon is 99.4%; in the test with MCF7 breast it was 85.4%; in the test on HCT-116 colon, 63.4%; in the test with HCC-2998 colon it was 103%; in the test with KM12 colon, 88%.
For `COc1cc2c(cc1OC)C(=O)C(Br)CC2` (configuration not stated), the growth in the test with SR leukemia is 19.8%; in the test on RPMI-8226 leukemia it was 20.6%; in the test on OVCAR-8 ovarian it was 33%; with OVCAR-5 ovarian, 73.7%; with OVCAR-4 ovarian, 52.7%; in the test with SK-OV-3 ovarian, 83.2%. For the same compound, the growth with IGROV1 ovarian was 41.7%; in the test with OVCAR-3 ovarian, 38.9%; in the test with HS 578T breast it was 88.8%; with T-47D breast it was 36.3%; in the test with BT-549 breast, 16.1%; in the test on MDA-MB-435 melanoma, 20.2%. The growth in the test on SW-620 colon was 25.1%; in the test with MCF7 breast, 40.9%; in the test with HCT-116 colon it was 7.03% (active); in the test on HCC-2998 colon it was 90.6%; in the test with KM12 colon, 88.9%.
For `FC(F)(F)C1=NNC(c2ccc3ccccc3c2)=NN1`, the growth with SR leukemia was 95%; in the test with RPMI-8226 leukemia it was 94%; in the test on OVCAR-8 ovarian it was 97.4%; in the test on OVCAR-5 ovarian, 96.9%; in the test on OVCAR-4 ovarian, 96.2%; in the test with SK-OV-3 ovarian it was 104%. Further, the growth in the test with IGROV1 ovarian was 103%; in the test with OVCAR-3 ovarian, 101%; in the test on HS 578T breast, 95.9%; in the test on T-47D breast, 96.7%; in the test on BT-549 breast it was 107%; in the test with MDA-MB-435 melanoma, 102%. For the same compound, the growth in the test with SW-620 colon was 97.9%; with MCF7 breast it was 88.7%; in the test on HCT-116 colon, 100%; in the test with HCC-2998 colon, 118%; in the test with KM12 colon, 93.7%.
In the case of `O=C(C(Br)C(Br)c1ccccc1)C(Br)C(Br)c1ccccc1` (configuration not stated), the growth is -44.9% (active) in the test on SR leukemia; -36.6% (active) in the test with RPMI-8226 leukemia; -10.8% (active) with OVCAR-8 ovarian; -57.4% (active) in the test with OVCAR-5 ovarian; 34.9% with OVCAR-4 ovarian; 83.1% in the test with SK-OV-3 ovarian. The growth with IGROV1 ovarian is -49.5% (active); in the test with OVCAR-3 ovarian, -79.9% (active); in the test on HS 578T breast it was 39.4%; in the test with T-47D breast, -30.6% (active); in the test on BT-549 breast, -82.8% (active); with MDA-MB-435 melanoma it was -37.5% (active). The growth was -71.1% (active) in the test on SW-620 colon; -19.2% (active) in the test with MCF7 breast; -99.5% (active) in the test on HCT-116 colon; -8.59% (active) in the test on HCC-2998 colon; -63.3% (active) in the test with KM12 colon.
For `CCOC(=O)Nc1ccc2nc(-c3cscn3)[nH]c2c1`, the growth in the test with SR leukemia is 23.3%; in the test on RPMI-8226 leukemia, 43.1%; in the test with OVCAR-8 ovarian it was 57.8%; in the test with OVCAR-5 ovarian, 85.9%; with OVCAR-4 ovarian, 89.7%; with SK-OV-3 ovarian, 56.5%. Besides, the growth with IGROV1 ovarian was 42.6%; with OVCAR-3 ovarian, 22.8%; with HS 578T breast, 64.7%; with T-47D breast, 44.5%; with BT-549 breast, 48.6%; in the test with MDA-MB-435 melanoma, -40.5% (active). Moreover, the growth in the test with SW-620 colon is 19.8%; in the test with MCF7 breast, 34%; in the test on HCT-116 colon, 21.6%; in the test with HCC-2998 colon, 65.7%; with KM12 colon, 34.3%.
As to `COc1ccc(NC(=O)C2c3ccccc3C(=O)N(CC(C)C)C2c2cccs2)cc1` (configuration not stated), the growth in the test with SR leukemia is 96.5%; in the test with RPMI-8226 leukemia it was 86.3%; in the test with OVCAR-8 ovarian, 89.1%; in the test with OVCAR-5 ovarian, 97%; in the test on OVCAR-4 ovarian it was 93.6%; in the test on SK-OV-3 ovarian, 96.5%. The growth in the test on IGROV1 ovarian is 117%; in the test with OVCAR-3 ovarian, 102%; in the test on HS 578T breast, 92.2%; with T-47D breast, 102%; in the test with BT-549 breast, 98.9%; in the test with MDA-MB-435 melanoma, 103%. The growth was 92% in the test on SW-620 colon; 82.3% in the test with MCF7 breast; 93.3% in the test on HCT-116 colon; 93.3% in the test with HCC-2998 colon; 97.5% with KM12 colon.
Turning to `Cc1ccc(N2C3c4ccccc4N(S(=O)(=O)c4ccc(C)cc4)C2c2ccccc2N3S(=O)(=O)c2ccc(C)cc2)cc1`, the growth in the test on SR leukemia was 96%; in the test on RPMI-8226 leukemia it was 93.1%; in the test with OVCAR-8 ovarian, 88.9%; in the test with OVCAR-5 ovarian it was 105%; in the test with OVCAR-4 ovarian, 93.9%; with SK-OV-3 ovarian, 106%. The growth in the test on IGROV1 ovarian was 107%; with OVCAR-3 ovarian, 107%; in the test on HS 578T breast, 99.5%; in the test with T-47D breast it was 93.2%; in the test on BT-549 breast, 115%; in the test on MDA-MB-435 melanoma, 99.9%. The growth in the test with SW-620 colon is 96.6%; in the test on MCF7 breast, 88.5%; with HCT-116 colon, 121%; with HCC-2998 colon, 115%; in the test with KM12 colon, 95.4%.
In the case of `CCN(CC)Cc1cc(Nc2nc(NC3CCC(N(C)C)CC3)c3ccccc3n2)ccc1OC` (configuration not stated), the growth is 49.6% in the test with SR leukemia; 0.511% (active) with RPMI-8226 leukemia; 63.8% in the test on OVCAR-8 ovarian; 92.3% in the test with OVCAR-5 ovarian; 52.1% in the test with OVCAR-4 ovarian; 107% in the test on SK-OV-3 ovarian. The growth with IGROV1 ovarian is 82.4%; in the test with OVCAR-3 ovarian, 92.4%; in the test with HS 578T breast, 73.4%; in the test on T-47D breast it was 53.9%; with BT-549 breast, 107%; with MDA-MB-435 melanoma, 39.5%. Moreover, the growth in the test on SW-620 colon was 61.4%; with MCF7 breast, 40.1%; in the test with HCT-116 colon, 60.5%; in the test with HCC-2998 colon, 81.3%; in the test with KM12 colon, 61.1%.
Consider `CN1CCN(Cc2ccc(NC(=O)c3cncc(C#Cc4ncc5cnccn45)c3)cc2C(F)(F)F)CC1`, for which the growth was 50.8% with SR leukemia; 44.3% in the test with RPMI-8226 leukemia; 70% in the test on OVCAR-8 ovarian; 35.1% in the test with OVCAR-5 ovarian; 41.3% with OVCAR-4 ovarian; 42.8% with SK-OV-3 ovarian. In addition, the growth in the test on IGROV1 ovarian was 42.2%; in the test with OVCAR-3 ovarian, 69.6%; in the test on HS 578T breast it was 52.2%; in the test on NCI/ADR-RES ovarian, 92.7%; in the test with BT-549 breast, 63.7%; in the test on MDA-MB-435 melanoma, 39.3%. The growth is 22% in the test with SW-620 colon, 16.6% in the test on HCT-116 colon, 43.1% in the test on HCC-2998 colon and 13.2% in the test with KM12 colon.
